ATXN2 expr inh = inhibitors of ATXN2 expression | 0.72% of 360,000 active | AID 1745845 | HEK-293 ATXN2-luciferase reporter, luminescence, 24 h | Potency, µM (series often up to 57 µM), without a hit: at the highest dose activity change, negative = inhibition, usual class: inhibitors; note: % is set by controls: 0 for no effect and ±100 for the full control effect; nearly all actives have a fitted effect of over 55% in size
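ATXN2-luciferase reporter cells (luciferase flanked by upstream and downstream ATXN2 gene portions) were treated 24 h at 37 °C with compounds at up to 57 uM. SteadyGlo luminescence gave expression; GF-AFC fluorescence gave viability.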
TDP1 cell noCPT = qHTS for Inhibitors of human tyrosyl-DNA phosphodiesterase 1 (TDP1): qHTS in cells in absence of CPT. DT40 Tdp1-/- hTDP1 cells, no CPT, ATP luminescence, 48 h. AID 686978, 2013. 15% of 420,000 active. Potency, µM (doses to about 46.2 µM), for inactives: top-dose activity change, negative = growth inhibition, usual class: inhibitors; note: % is set by controls: 0 for no effect and ±100 for the full control effect; nearly all actives have a fitted effect of over 55% in size
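Stably hTDP1-transfected Tdp1-null chicken DT40 cells were treated with library compounds minus camptothecin and grown for at least 48 hr at 37 °C, after which cellular ATP was quantified by luminescence.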
ATXN viability = cell viability loss in ATXN counter-screen; S2 cells (HEK-293 line with an ATXN2-luciferase reporter) viability, CellTiter-Fluor protease fluorescence, 24 h; Potency, µM (doses to about 56.7 µM), hits mostly cytotoxic; 0.49% of 400,000 active; AID 651635; note: nearly all actives have a fitted effect of over 40% in size
TGFb inhibitor = TGF-b pathway inhibition; 1.2% of 410,000 active; HepG2 CAGA-GFP TGF-b/SMAD3 reporter, GFP fluorescence, 18 h; TGF-beta stimulated, 500 pg/mL final; Potency, µM (top dose mostly 46.1 µM), inactives show at the highest dose activity, negative = inhibition, actives largely listed as inhibitors; note: % is set by controls: 0 for no effect and ±100 for the full control effect; nearly all actives have a fitted effect of over 65% in size
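Using HEPG2 CAGA-GFP reporter cells at 1000 cells/well, we pinned test compounds, stimulated with recombinant TGF-beta (500 pg/mL final) and measured total well GFP after 18 h.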
DT40 TDP1 CPT = growth inhibition of DT40 Tdp1-/-;hTDP1 cells with camptothecin (screen for TDP1 inhibitors); chicken DT40 Tdp1-/-;hTDP1 cells + 20 nM CPT, ATP luminescence, 48 h; 12% of 420,000 active; Potency, µM (titrated, usually from 46.2 µM), for inactives: top-dose activity change, negative = growth inhibition, hits mostly inhibitors; AID 686979; note: % is set by controls: 0 for no effect and ±100 for the full control effect; nearly all actives have a fitted effect of over 55% in size
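Cell growth measured by CellTiter-Glo luminescence after a minimum 48 h, 37 C compound exposure with 20 nM CPT in Tdp1-knockout DT40 cells stably expressing hTDP1, seeded 400/well; qHTS titration format.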
HepG2 tox = HepG2 cytotoxicity, counter-screen for TGF-b inhibitors. AID 588856. Potency, µM (titrated, usually from 46.1 µM), for inactives: at the highest dose activity change, negative = cytotoxicity, actives largely listed as cytotoxic. 0.76% of 410,000 active. HepG2 CAGA-GFP viability, ATP luminescence, 18 h
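HepG2 CAGA-GFP cells (1000/well, DMEM with 1% FBS) received compound, then TGF-beta at 500 pg/mL final, and were incubated 18 hours at 37 degrees C. Viability was read by CellTiter-Glo luminescence. Media-only wells were set as complete cell-killing and DMSO as no toxicity.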
Starred values were filed as active, the others as inactive; i = inactive; ? = inconclusive; nt = no result given; [ ] = another dose, or the depositor's remark. Sampled rows, rich in hits. Any-hit rate of the full collection: about 17%. Calls come from the whole dose curve; as a rule, active = well fitted curve in the direction sought with a large enough effect; inconclusive = small, poorly fitted or top-dose-only effect, or another doubt; inactive = no such curve, though single readings can be large; an effect the other way counts as inactive or inconclusive. Potency is the fitted concentration of half-maximal effect.

SMILES	ATXN2 expr inh	TDP1 cell noCPT	ATXN viability	TGFb inhibitor	DT40 TDP1 CPT	HepG2 tox
CCCCNC(=O)c1nc(-c2cccnc2OC)oc1-c1ccc(Cl)cc1	nt	23.1µM*	nt	nt	16.4µM*	nt
O=C(Nc1ccc2c(c1)OCO2)c1cc(C2CCCCN2C(=O)c2ccccc2)on1 (stereo not given)	-1.7%	9.2µM*	i	-4.7%	13µM*	-4.2%
COc1cccc(NC(=O)CCc2c(C)nc3ncnn3c2C)c1	-11.5%	-5.5%	i	6.8%	13.0%	9.7%
CN1CCN(c2ccc(CNC(=O)C3Cc4c(-c5ccc(Cl)cc5)ccnc4O3)cc2)CC1 (stereo not given)	?	16.4µM*	?	?	?	-53.6%
N#Cc1cc(NC(=O)Nc2nnc(-c3ccncc3)s2)ccc1-c1cn[nH]c1	4.9%	nt	nt	nt	nt	nt
CCCCN(C)C(=O)c1cc2c(Cl)nc3ccccc3c2s1	-12.3%	?	i	-11.4%	?	-10.7%
O=c1cc(CSc2ccccc2)[nH]c2ccccc12	-25.4%	?	i	-19.9%	25.9µM*	-3.2%
COc1cccc(Cn2nc(SC)c(S(=O)(=O)c3ccccc3)c2N(C(C)=O)C(C)=O)c1	-29.8%	?	?	?	-19.8%	-34.4%
Nc1nnnn1/N=C/c1cc(Cl)ccc1O	nt	-2.4%	nt	20.1%	-1.4%	-0.2%
COc1ccc(-c2nc(-c3ccc(NC(=O)c4ccncc4)cc3)no2)cc1OC	?	7.31µM*	?	-10.8%	5.17µM*	-16.9%
FC(F)(F)C(Oc1nc(Nc2ccc(Cl)cc2)nc(N2CCOCC2)n1)C(F)(F)F	-8.6%	20.6µM*	i	34.0%	?	-12.5%
Cc1cccc(C)c1NC(=O)c1oc2ccc3c(c2c1C)C(=O)CC(C)(C)O3	2.2%	?	i	29.0%	16.4µM*	-15.3%
Nc1nc(SCc2ccc(Cl)c(Cl)c2)n[nH]1	12.9%	-20.5%	i	-25.3%	?	0.9%
CC(=O)Nc1cccc(-c2ccnc3c2CC(C(=O)NCc2ccncc2)O3)c1 (stereo not given)	8.0%	-19.5%	i	-4.3%	-5.5%	-6.5%
CC(C)(C)c1ccc(S(=O)(=O)N2CCCCC2C(=O)NCc2ccccn2)cc1 (stereo not given)	-12.6%	?	i	-19.0%	23.1µM*	-27.4%
Cc1ccc2c(c1)sc(-c1ccc(N(C)C)cc1)[n+]2C	nt	0.0184µM*	?	?	0.0366µM*	-31.6%
Cc1ccc(C(=O)c2cc(C)sc2N)cc1	-9.7%[11.3 µM]	-23.1%	i	?	-0.2%	0.8%
COc1ccc(CCNC(=O)/C(C#N)=C/c2cccc(OCc3ccccc3)c2)cc1OC	-20.5%	18.4µM*	i	?	?	-19.6%
O=C(c1cscn1)N1CCOc2ccc(CN3CCC(Oc4cccnc4)CC3)cc2C1	nt	0.291µM*	i	nt	?	nt
O=S(=O)(c1ccccc1)C1CC1(c1ccccc1)c1ccccc1 (stereo not given)	-0.4%	?	i	-20.6%	?	-2.5%
Cc1ccc([C@@H]2C[C@H]3[C@@H](CN2S(=O)(=O)c2ccc(C)cc2)C(=O)C[C@@H](c2ccc(C)cc2)N3S(=O)(=O)c2ccc(Cl)cc2)cc1	-6.2%	-17.6%	i	?	-5.6%	-39.2%
Oc1ccc2ccccc2c1C=Nc1ccccc1-c1nc2ccccc2[nH]1	-9.0%	16.4µM*	?	?	?	-17.9%
COc1ccc(Cl)cc1NC(=O)c1noc2c1CCc1ccccc1-2	-1.7%	-5.5%	i	3.7%	-13.0%	-10.1%
CN(C)CCCNc1nc2cc(-c3ccc4c(ccn4C)c3)sc2c(=O)n1C	10.8%	?	i	?	20.6µM*	-34.0%
O=S(=O)(NCCCCCCc1ccccc1)c1cccc2c(Cl)cccc12	nt	?	nt	nt	21.1µM*	nt
SMILES	ATXN2 expr inh	TDP1 cell noCPT	ATXN viability	TGFb inhibitor	DT40 TDP1 CPT	HepG2 tox
O=C(CS(=O)c1ccc(C(F)(F)F)cc1[N+](=O)[O-])Oc1ccc(Cl)cc1 (stereo not given)	-38.9%	11.6µM*	?	?	9.2µM*	-95.4%
Cc1nc2ccccc2n1CC(O)COCC1CC=CCC1 (stereo not given)	-19.3%	10.3µM*	i	?	14.6µM*	-40.8%
Cc1cccc2[nH]cc(/C=C3/C=Nc4ccccc43)c12	nt	3.98µM*	nt	?	7.94µM*	-27.8%
CCOC(=S)SCC(=O)N1CCc2cc(OC)ccc2C1C1C(=O)CCCC1=O (stereo not given)	1.0%	18.4µM*	i	?	?	-1.4%
CCn1c(=NC(=O)c2ccc3c(c2)OCCO3)sc2c(C)ccc(OC)c21	nt	23.1µM*	nt	-8.5%	?	-2.5%
CC1CCC(C(=O)NC(C(=O)OCC(=O)c2ccc(Br)cc2)C(C)C)CC1 (stereo not given)	-27.7%	20.6µM*	i	?	?	-27.3%
CCn1cc(C(=O)NCCCN2CCCC(C)C2)c(=O)c2cc(S(=O)(=O)N3CCc4ccccc4C3)ccc21 (stereo not given)	?	?	i	-29.3%	23.1µM*	-31.6%
C/C(=N\NC(=O)C(c1ccccc1)c1ccccc1)c1ccc(O)cc1	nt	?	i	-6.8%	?	-9.0%
C=CCn1c(C)nnc1SCC(=O)c1c(N)n(C2CC2)c(=O)[nH]c1=O	3.5%	3.4%	i	10.0%	7.2%	2.8%
CCOC(=O)c1cc2cc(OCc3ccccc3)ccc2nc1C	1.0%	-24.7%	i	-11.7%	-18.9%	-25.6%
CN(C)CCCN(C(=O)CCSc1ccccc1)c1nc2cc3c(cc2s1)OCO3	?	13µM*	?	?	8.2µM*	-154.9%
CCOC(=O)c1ccc(S(=O)(=O)N2CCC(C(=O)NCC3CCCCC3)CC2)cc1	-4.7%	-0.5%	i	2.8%	-13.1%	6.0%
CC(C)NC(=O)C1(C)CN(S(C)(=O)=O)CC(=O)N1Cc1ccco1 (stereo not given)	nt	2.6%	nt	nt	7.6%	nt
COc1ccc(CNC(=O)C2CCCN2C(=O)Nc2cccc(Cl)c2)cc1 (stereo not given)	nt	?	i	5.6%	-16.2%	-0.6%
COc1ccc(C(CNC(=O)c2c(C)nn(Cc3ccccc3)c2Cl)N2CCOCC2)cc1 (stereo not given)	nt	?	i	-9.5%	?	-7.4%
CC1=[N+](CC(=O)c2ccccc2)CCn2cccc21	80.2%	?	i	-1.9%	-18.3%	-5.4%

Source: PubChem BioAssay (National Center for Advancing Translational Sciences (NCATS))
